Experimental data reported in the supplement of paper PMC6555819.

Key:
Assay in all cases: PBM binding z-score (relative to random genomic background probes); higher = stronger binding; sequences stand for … in GC…GCGATTGACAGCGTAGAATGAAGG
[1] = test system: FXR:RXRa (NR concentration 270 nM, RXRa partner concentration 90 nM)
Method in brief: (§1)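 Custom Agilent 4×180K protein-binding microarrays carried double-stranded probes. Their 34-nt variable regions held direct-repeat seeds, single-nucleotide variants, half-site ablations and random human genomic background sequences. Arrays were incubated 1 h with ligand-free nuclear receptor dimers in PBS pH 7.4, 2% milk, 0.02% Triton X-100, 1 mM DTT, 0.2 mg/mL BSA and 0.4 mg/ml salmon testes DNA. Antibodies against each partner (one per run) detected binding, and scanned fluorescence was regression-normalized. Binding z-scores use random background probes as reference.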

[2] = test system: LXRa:RXRa (NR concentration 270 nM, RXRa partner concentration 90 nM)
Method in brief: as §1

[3] = test system: LXRa homodimer (NR concentration 270 nM)
Method in brief: as §1

[4] = test system: LXRb:RXRa (NR concentration 270 nM, RXRa partner concentration 90 nM)
Method in brief: as §1

[5] = test system: LXRb homodimer (NR concentration 270 nM)
Method in brief: as §1

[6] = test system: PPARa:RXRa (NR concentration 270 nM, RXRa partner concentration 90 nM)
Method in brief: as §1

[7] = test system: PPARg:RXRa (NR concentration 180 nM, RXRa partner concentration 90 nM)
Method in brief: as §1

[8] = test system: PPARg:RXRa 270nM:90nM, anti-RXR (NR concentration 270 nM, RXRa partner concentration 90 nM)
Method in brief: as §1

[9] = test system: PPARg:RXRa 30nM:10nM, anti-RXR (NR concentration 30 nM, RXRa partner concentration 10 nM)
Method in brief: as §1

[10] = test system: PPARg:RXRa 90nM:30nM, anti-RXR (NR concentration 90 nM, RXRa partner concentration 30 nM)
Method in brief: as §1

[11] = test system: PPARg:RXRa DBDmut IVT, anti-RXR (DBD mutation: RXRa K156A/R161A, NR concentration 270 nM, RXRa partner concentration 90 nM)
Method in brief: as §1

[12] = test system: PPARg:RXRa IVT, anti-PPARg (NR concentration 270 nM, RXRa partner concentration 90 nM)
Method in brief: as §1

[13] = test system: PPARg DBDmut:RXRa IVT, anti-PPARg (DBD mutation: PPARg1 K132A/R137A, NR concentration 270 nM, RXRa partner concentration 90 nM)
Method in brief: as §1

[14] = test system: PPARg DBDmut IVT, anti-PPARg (DBD mutation: PPARg1 K132A/R137A, NR concentration 270 nM)
Method in brief: as §1

[15] = test system: PPARg homodimer (NR concentration 180 nM)
Method in brief: as §1

[16] = test system: PXR:RXRa (NR concentration 270 nM, RXRa partner concentration 90 nM)
Method in brief: as §1

[17] = test system: PXR homodimer (NR concentration 270 nM)
Method in brief: as §1

[18] = test system: RARa:RXR (NR concentration 270 nM, RXRa partner concentration 90 nM)
Method in brief: as §1

[19] = test system: RARa homodimer (NR concentration 270 nM)
Method in brief: as §1

[20] = test system: RARb:RXRa (NR concentration 270 nM, RXRa partner concentration 90 nM)
Method in brief: as §1

Sequence	PBM binding z-score [1]	PBM binding z-score [2]	PBM binding z-score [3]	PBM binding z-score [4]	PBM binding z-score [5]	PBM binding z-score [6]	PBM binding z-score [7]	PBM binding z-score [8]	PBM binding z-score [9]	PBM binding z-score [10]	PBM binding z-score [11]	PBM binding z-score [12]	PBM binding z-score [13]	PBM binding z-score [14]	PBM binding z-score [15]	PBM binding z-score [16]	PBM binding z-score [17]	PBM binding z-score [18]	PBM binding z-score [19]	PBM binding z-score [20]
CTCGAAAGGTCGGTTGAGGTGAGTTTACGGATAA	2.83	1.88	0.32	1.63	-0.184	2.69	-9.87e-05	1.12	0.0415	0.508	1.08	0.924	-0.565	-0.36	0.854	3.83	0.588	2.16	-0.143	3.09
CCTACTGGGCCATCAGTTCATTGATATCAACGTT	0.0577	-0.0476	0.218	0.257	-0.567	1.11	1.34	2.19	0.638	1.48	4.11	3.98	0.61	0.651	0.245	1.18	2.78	0.106	0.0148	0.462
TCATATAGGTAAACACGTGAAAGTCCGTAAGTTA	0.505	0.566	0.235	0.56	0.236	1.33	1.16	2.12	3.63	2.89	4.07	2.96	0.9	1.04	0.24	0.722	0.241	0.769	1.1	0.364
GCGACTGGGGCATCAGCAGGTTACAATAACTTAA	-0.294	-0.143	-0.328	0.834	-0.691	1.24	1.02	0.768	-0.192	0.171	3.24	3.27	-0.414	-0.53	0.365	0.0826	-0.126	0.651	-0.54	0.753
ATCGAATGGTCGACGAGGTGAGTATACACCGTTT	-0.323	-0.552	-0.816	-0.341	-0.342	-0.212	0.744	-0.273	0.119	-0.347	-0.664	0.567	-0.0586	-0.0219	-0.342	-0.323	-0.282	-0.136	-0.0822	0.37
CAAACTAGGTCAAAGGTCAAATTCGAGCCAACCA	8.57	7.2	6.34	7.43	4	7.66	14.1	11.5	12.7	14	8.73	9.36	7.2	6.6	8.4	7.16	1.57	8.86	3.32	5.62
TCTAGATGGTCAAAGGTCACACACTCGAAATGCG	6.69	5.75	4.06	5.58	1.37	6.38	10.2	8.58	8.53	9.72	3.19	5.41	1.82	1.44	5.45	6.1	1.7	7.48	3.63	4.89
TCTTGTAGATCAATAGAGGTTAGGAAAGTGCGCT	1.24	1.49	0.276	0.914	0.11	1.62	0.163	2.04	3.13	2.57	2	0.75	0.694	0.358	0.823	2.06	0.156	1.41	0.518	0.535
AATACAGGGTCAGCGTAGGCCAGAGTACGCACAG	5.67	4.35	0.74	2.92	0.652	4.74	4.5	3.96	0.97	2.52	1.94	3.32	1.54	1.65	1.81	3.51	0.39	3.85	0.496	4.15
TGAATGAGGTTATAAGACCAGGGAACGTTGCAAA	1.42	1.55	-0.275	0.883	-0.347	2.44	1.25	1.65	0.679	1.33	1.18	1.75	0.985	0.561	0.257	0.794	-0.0148	1.33	0.0796	1.29
CCGCCTGGGGCAGAAAGGTTACCATACCATCCGG	0.138	0.416	-0.112	0.678	-1.32	1.59	0.804	1.25	-0.385	0.357	-0.75	-0.444	-1.12	-1.51	0.297	0.861	-0.276	1.49	-0.241	1.83
ATATGTAGGTTAGCTGGGGTCACTCAGACTAGGC	4.47	5.35	1.4	4.08	1.05	5.03	5.15	5.18	2.81	4.46	6.74	6.02	1.28	0.639	2.37	5.85	2.05	5.16	0.798	3.22
TTACCAAGGTGAGCTGAGGTCGTTGAGCCAACTC	1.91	1.27	-0.402	0.809	-1.19	1.84	-0.225	0.876	-0.207	0.236	0.949	1.75	-0.809	-0.728	-0.0553	5.03	0.369	2.08	-0.816	1.76
